Results on 40 compounds are retold here after PubChem BioAssay.

Where “and” joins values, the source holds several entries; their conditions need not be identical. Equal values may be shown once. Calls of active or inactive are those of the source. No rule for the calls is given here. Non-standard residues stand in square brackets, D forms with d. Residues, ends and D or L forms follow the SMILES beside them. Orn = NCCC[CH](N)C(=O)O

The test system of the assay is Aerobactin synthetase IucA (Klebsiella pneumoniae hvKP1). Kind of assay: IucA enzyme inhibition, primary screen, biochemical, Spectrum library (AID 1346200).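 Also: 100% = wells without compound and 0% = wells lacking enzyme.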 The settings on record: malachite green pyrophosphate, A620, at 8 µM, hits give low values.
With `COc1ccc(C(Cl)=C(c2ccc(OC)cc2)c2ccc(OC)cc2)cc1`, the activity remaining is 117% (inactive).

On to `C/C=C/CC(C)C(O)C1C(=O)NC(CC)C(=O)N(C)CC(=O)N(C)C(CC(C)C)C(=O)NC(C(C)C)C(=O)N(C)C(CC(C)C)C(=O)NC(C)C(=O)NC(C)C(=O)N(C)C(CC(C)C)C(=O)N(C)C(CC(C)C)C(=O)N(C)C(C(C)C)C(=O)N1C` (stereo not given), for which the activity remaining is 113% (inactive).

With `CCCOc1ccc(C(=O)OCCN(CC)CC)cc1N`, the activity remaining is 109% (inactive).

Turning to `CC(C)CC1NC(=O)C(CCCN)NC(=O)C(C(C)C)NC(=O)C2CCCN2C(=O)C(Cc2ccccc2)NC(=O)C(CC(C)C)NC(=O)C(CCCN)NC(=O)C(C(C)C)NC(=O)C2CCCN2C(=O)C(Cc2ccccc2)NC1=O` (stereo not given) (cyclo(FPV[Orn]LFPV[Orn]L); configuration not given here), the activity remaining was 122% (inactive).

As for `COc1cc2c3cc1Oc1cc(ccc1O)C[C@@H]1c4c(cc(OC)c(O)c4Oc4ccc(cc4)C[C@@H]3N(C)CC2)CC[N+]1(C)C`, the activity remaining was 99.6% (inactive).

`CC(=O)O[C@H]1CC[C@]2(C)C3CC(=O)[C@]4(C)C(C(C)=O)=CCC4C3CC[C@H]2C1` (stereo not given in full): the activity remaining was 101% (inactive).

As for `COc1c2ccoc2cc2oc(C)cc(=O)c12`, the activity remaining was 108% (inactive).

In the case of `FC(F)(F)C(Cl)Br` (stereo not given), the activity remaining was 106% (inactive).

As to `NS(=O)(=O)c1cc(C2(O)NC(=O)c3ccccc32)ccc1Cl` (stereo not given), the activity remaining was 117% (inactive).

For the compound `OCC(O)C(O)C(O)CO` (stereo not given), the activity remaining was 112% (inactive) and 92.5% (inactive).

As to `Cc1cc(CC(=O)O)n(C)c1C(=O)c1ccc(Cl)cc1`, the activity remaining is 77.2% (inactive).

Turning to `C=C1C(=O)O[C@@H]2C[C@@]3(C)CCC[C@H](C)C3=C[C@H]12`, the activity remaining is 97.8% (inactive).

Turning to `COc1cc2c(cc1OC)-c1cc3ccc(OC)c(OC)c3c[n+]1CC2`, the activity remaining was 97.8% (inactive) and 112% (inactive).

As to `Cn1c([N+](=O)[O-])cnc1COC(N)=O`, the activity remaining is 104% (inactive).

Consider `COc1c(CC(=O)c2cc3c(cc2O)OC(C)(C)C(O)C3)ccc2c1C=CC(C)(C)O2` (stereo not given), for which the activity remaining is 96.2% (inactive).

With `CC1=NN(c2ccccc2)C(=O)C1`, the activity remaining was 120% (inactive).

As for `CCCc1c(OCCCCc2nn[nH]n2)ccc(C(C)=O)c1O`, the activity remaining was 112% (inactive).

For the compound `CC(=O)O[C@@H]1CC2C(C)(C)C(=O)CC[C@]2(C)C2CC[C@@]3(C)[C@H](c4ccoc4)OC(=O)C4OC43[C@@]21C` (stereo not given in full), the activity remaining was 110% (inactive).

With `C=C1C(=O)O[C@@H]2C3OC3(C)CC/C=C(\C)CC[C@@H]12` (stereo not given in full), the activity remaining is 105% (inactive).

As to `CC(NCCC(c1ccccc1)c1ccccc1)c1ccccc1` (stereo not given), the activity remaining is 104% (inactive).

As to `Cc1cc(O)c2c(c1)C(=O)c1cccc(O)c1C2=O`, the activity remaining was 107% (inactive).

In the case of `CC(C)CCCC(C)C1CCC2C3CC(=O)[C@H]4C[C@@H](O)CC[C@]4(C)C3CC[C@]12C` (stereo not given in full), the activity remaining was 121% (inactive).

For the compound `Nc1nc(=S)c2[nH]cnc2[nH]1`, the activity remaining is 121% (inactive).

As for `S=c1[nH]c2ccccc2s1`, the activity remaining was 99.3% (inactive).

As to `COC(=O)CC1C(C)(C)C(OC(C)=O)[C@@H]2[C@@H](OC(C)=O)[C@]34O[C@@]2(O)[C@]1(C)C3CC[C@]1(C)C4=CC(=O)O[C@H]1c1ccoc1` (stereo not given in full), the activity remaining was 124% (inactive).

Regarding `COC(=O)[C@H](Cc1ccccc1)NC(=O)[C@@H](N)CC(=O)O` (H-Asp-Phe-OMe), the activity remaining is 104% (inactive).

Consider `CC(=O)[C@H]1CCC2C3CCC4=CC(=O)CC[C@]4(C)C3CC[C@@]21C` (stereo not given in full), for which the activity remaining is 106% (inactive).

Turning to `CCCC(=O)O[C@]1(C(=O)CO)CCC2[C@@H]3CCC4=CC(=O)CC[C@]4(C)C3[C@@H](O)C[C@@]21C` (stereo not given in full), the activity remaining is 79% (inactive).

Turning to `Oc1c(Cl)cc(Cl)cc1Sc1cc(Cl)cc(Cl)c1O`, the activity remaining was 118% (inactive).

In the case of `CCOC(=O)OC(C)OC(=O)C1N2C(=O)C(NC(=O)[C@H](N)c3ccccc3)C2SC1(C)C` (stereo not given in full), the activity remaining was 104% (inactive).

Regarding `CC(=O)O[C@H]1C[C@@H](OC(C)=O)C(C)(C)C2C[C@@H](O)[C@]3(C)C(CC[C@@]4(C)[C@H](c5ccoc5)OC(=O)[C@H]5O[C@]543)[C@]21C` (stereo not given in full), the activity remaining is 94.5% (inactive).

On to `Cc1cc(O)cc(=O)o1`, for which the activity remaining is 116% (inactive).

Regarding `CC(=O)c1c(O)c(C)c(O)c2c1OC1=CC(=O)C(C(C)=O)C(=O)C12C` (stereo not given), the activity remaining was 94.6% (inactive).

Consider `CC(C)[N+]1(C)C2CC[C@@H]1CC(OC(=O)C(CO)c1ccccc1)C2` (stereo not given in full), for which the activity remaining was 109% (inactive).

In the case of `CCN(CC)CCOc1ccc2c(c1)C(=O)c1cc(OCCN(CC)CC)ccc1-2`, the activity remaining was 118% (inactive).

Take `CC(C)C(C)/C=C/C(C)C1CCC2C3=CC=C4CC(O)CCC4(C)C3CCC21C` (stereo not given): the activity remaining is 111% (inactive).

For `CCOC(=O)c1c(C)cc(OC)cc1O`, the activity remaining is 110% (inactive).

`CN1CCc2cccc3c2C1Cc1ccc(O)c(O)c1-3` (stereo not given): the activity remaining was 87.4% (inactive).

As for `C=C1[C@H]2CC[C@@]3(C)[C@H](c4ccoc4)OC(=O)C[C@]13O[C@H]1C[C@H](O)C(C)(C)[C@H](CC(=O)OC)[C@]12C`, the activity remaining is 107% (inactive).

As for `COc1ccc(/C=C/C(=O)c2cc(O)ccc2O)cc1`, the activity remaining is 87.4% (inactive).
